KDM5B inhibitor = blocks human KDM5B histone demethylase activity. Q9UGL1. KDM5B demethylase, FDH-coupled NADH fluorescence (FDH is formaldehyde dehydrogenase). Potency, µM (titrated, usually from 57.7 µM), actives largely listed as inhibitors. 220,000 tested, 2.6% active. AID 1347165; active = well fitted inhibition curve with a large enough effect; also: 0% is about no effect; nearly all actives have a fitted effect of over 70% in size
Target sequence (Q9UGL1 whole entry, looked up): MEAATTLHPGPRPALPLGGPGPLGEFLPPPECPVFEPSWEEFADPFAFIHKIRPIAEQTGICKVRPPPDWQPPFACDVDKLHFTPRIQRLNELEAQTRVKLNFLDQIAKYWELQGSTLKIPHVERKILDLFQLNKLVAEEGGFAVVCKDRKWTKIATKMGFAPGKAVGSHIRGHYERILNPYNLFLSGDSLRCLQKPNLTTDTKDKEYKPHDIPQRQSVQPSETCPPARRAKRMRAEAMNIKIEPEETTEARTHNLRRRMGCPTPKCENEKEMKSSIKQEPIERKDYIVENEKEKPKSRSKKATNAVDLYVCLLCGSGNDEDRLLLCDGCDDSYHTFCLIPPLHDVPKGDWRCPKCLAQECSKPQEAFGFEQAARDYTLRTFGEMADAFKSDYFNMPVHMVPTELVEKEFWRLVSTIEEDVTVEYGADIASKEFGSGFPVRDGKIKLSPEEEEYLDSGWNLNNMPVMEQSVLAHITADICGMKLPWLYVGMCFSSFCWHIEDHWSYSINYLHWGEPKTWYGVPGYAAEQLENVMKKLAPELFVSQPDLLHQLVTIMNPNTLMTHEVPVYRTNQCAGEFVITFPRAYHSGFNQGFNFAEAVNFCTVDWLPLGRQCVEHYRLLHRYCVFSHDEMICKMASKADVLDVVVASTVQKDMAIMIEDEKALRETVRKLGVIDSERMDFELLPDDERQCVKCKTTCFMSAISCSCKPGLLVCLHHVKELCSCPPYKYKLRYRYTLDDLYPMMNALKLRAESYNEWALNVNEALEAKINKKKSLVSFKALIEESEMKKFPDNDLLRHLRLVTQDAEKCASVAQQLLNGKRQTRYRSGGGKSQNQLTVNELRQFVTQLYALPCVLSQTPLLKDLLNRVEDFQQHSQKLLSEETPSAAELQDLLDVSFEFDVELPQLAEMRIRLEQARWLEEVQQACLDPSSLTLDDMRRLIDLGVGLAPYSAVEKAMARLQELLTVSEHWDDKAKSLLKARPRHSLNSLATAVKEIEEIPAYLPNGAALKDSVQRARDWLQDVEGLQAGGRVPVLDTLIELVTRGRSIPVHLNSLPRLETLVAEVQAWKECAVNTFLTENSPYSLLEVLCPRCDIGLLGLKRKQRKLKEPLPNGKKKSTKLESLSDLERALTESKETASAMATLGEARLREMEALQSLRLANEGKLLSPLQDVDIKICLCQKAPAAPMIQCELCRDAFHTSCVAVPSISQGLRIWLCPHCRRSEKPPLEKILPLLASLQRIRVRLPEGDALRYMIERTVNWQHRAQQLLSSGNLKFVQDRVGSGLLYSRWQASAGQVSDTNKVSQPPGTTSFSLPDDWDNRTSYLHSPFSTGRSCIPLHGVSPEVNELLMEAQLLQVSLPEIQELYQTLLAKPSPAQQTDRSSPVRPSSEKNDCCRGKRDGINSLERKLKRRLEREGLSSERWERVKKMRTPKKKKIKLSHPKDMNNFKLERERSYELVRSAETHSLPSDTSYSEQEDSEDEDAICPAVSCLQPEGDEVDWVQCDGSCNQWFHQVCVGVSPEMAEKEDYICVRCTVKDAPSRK
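Measured: NADH fluorescence change, 30 min, RT. System: KDM5BΔAP 200 nM final, H3K4me3 peptide, α-KG, Fe(II), ascorbate, NAD⁺ plus FDH, pH 7.5 HEPES. Compounds: titrated, 10 min pre-incubation with enzyme.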
The depositor's hits bear a star; ! = not active in a repeat; [ ] = another dose, or the depositor's remark. Shown is part of a subset that was picked to be rich in hits. Potency is read from the fitted curve at half-maximal effect.

Cc1cccc2c(C(=O)N(C)C(C)Cc3ccccn3)cc(-c3cnc(N)nc3)nc12 (stereo not given) was read as KDM5B inhibitor 31.6µM*.
For CC(C(=O)Nc1nccs1)N1CCN(c2nccnc2C#N)CC1 (stereo not given) the results were KDM5B inhibitor inactive.
`O=C(c1ccc(-n2cnnn2)cc1)N(CCc1cccs1)Cc1cccs1` gave KDM5B inhibitor inactive.
O=C(/C=C/Nc1ccc(Cl)cc1C(F)(F)F)c1ccc(Br)cc1 was read as KDM5B inhibitor inactive.
Screening O=C(C1CCCC1)N1CCC2(CC1)N(Cc1cccc(F)c1)C(=O)CS2=O (stereo not given) returned KDM5B inhibitor inactive.
Screening Cc1nc(C)n(CCCNc2nccc(-c3ccccn3)n2)n1 returned KDM5B inhibitor 22.4µM*.
Screening Cc1nn2c(c1-c1cccnc1N1CCOCC1)N(C(=O)Cc1cccc(Cl)c1)CCC2 returned KDM5B inhibitor inactive.
Screening O=C(NCc1cccs1)c1cc(-c2cccnc2)c2nncn2n1 returned KDM5B inhibitor 100µM*.
Screening C1CCC(CN2CCn3c(nnc3C3CCCNC3)C2)CC1 (stereo not given) returned KDM5B inhibitor 25.1µM*.
`COc1ccc(C2CCCN2C(=O)c2csc(-c3ccccc3)n2)cc1` (stereo not given) gave KDM5B inhibitor inactive.
`O=C(Cn1c(=O)n(CCc2ccccc2)c(=O)c2sccc21)c1ccc(F)cc1` gave KDM5B inhibitor inactive.
`c1ccc(-c2nc3ccncc3[nH]2)nc1` gave KDM5B inhibitor 126µM*!.
For CCOC(=O)C1=C(CNc2ccc(C)cc2)NC(=O)NC1c1ccccc1 (stereo not given) the results were KDM5B inhibitor inactive.
For O=C(Nc1cccnc1)c1cnc2c(c1)N(Cc1ccccc1)CCC2 the results were KDM5B inhibitor 35.5µM*.
`Cc1c(Cl)cccc1NC(=O)C1CCN(S(=O)(=O)c2ccc(N3CCCC3=O)cc2)CC1` gave KDM5B inhibitor inactive.
For COc1ccc(OC)c(/C=C2\Oc3cc(OC(=O)C(C)(C)C)ccc3C2=O)c1 the results were KDM5B inhibitor inactive.
`O=C1CCCN1CCCN1C(=O)[C@@H]2C[C@@H](O)CN2C2(CN(C3Cc4ccccc4C3)C2)C1=O` gave KDM5B inhibitor inactive.
`O=C(NC1CCNCC1)c1cc(C2CC2)nc2onc(C3CCCN3)c12` (stereo not given) gave KDM5B inhibitor 79.4µM*.
Cn1cc(C(=O)NCCNC(=O)C2CCCCC2)c2ccccc21 was read as KDM5B inhibitor inactive.
`Fc1ccc2c(c1)nc1n2[C@@H](CNC2CCC2)COC1` gave KDM5B inhibitor inactive.
For O=C(NCCCn1cccn1)c1cccnc1N1CC2CC(C1)[C@H]1CCCC(=O)N1C2 (stereo not given in full) the results were KDM5B inhibitor 28.2µM*.
Cc1nn2c(c1-c1cccnc1N1CCOCC1)N(Cc1ccc3c(c1)CCO3)CCC2 was read as KDM5B inhibitor 25.1µM*.
CCONC(=O)CNC(=O)c1ccccc1 was read as KDM5B inhibitor inactive.
Screening Cc1c(-c2ccccc2)oc2c(C(=O)Nc3ccc(C(N)=O)cc3)cccc2c1=O returned KDM5B inhibitor inactive.
Screening CN(C)C[C@@H]1CN(c2ccncn2)C[C@H]1NC(=O)c1ccc(Cl)cc1 returned KDM5B inhibitor inactive.
`COC(=O)[C@@H]1Cc2ncn(Cc3ccc(Cl)cc3)c2CN1Cc1cccs1` gave KDM5B inhibitor 28.2µM*.
Screening Cc1cc(C)cc(C(=O)NCc2nnc3cc(-c4nc(C5CC5)no4)ccn23)c1 returned KDM5B inhibitor inactive.
`CCc1ccc(NC(=O)c2cc3ccccn3n2)cc1` gave KDM5B inhibitor inactive[11.5 µM].
`COc1ccc(-c2cc(C(=O)O)c3cc(Br)ccc3n2)cc1OC` gave KDM5B inhibitor inactive.
`CCC(=O)N1CC(C(=O)N2CCN(c3ccccn3)CC2)C2(CCOCC2)C1` (stereo not given) gave KDM5B inhibitor 31.6µM*.
`Cc1ccc(NC(=O)CN2C(=O)NC(Cc3c[nH]c4ccccc34)C2=O)cc1F` (stereo not given) gave KDM5B inhibitor inactive.
Screening COCc1nnc2n1CCC(NC(=O)c1n[nH]c3ccccc13)CC2 (stereo not given) returned KDM5B inhibitor 28.2µM*.
COCCCN1C(=O)c2ccc(C(=O)NCCc3ccccc3)cc2C1=O was read as KDM5B inhibitor inactive.
CCOC(=O)COc1ccc2c(=O)c(Oc3ccccc3OCC)c(C)oc2c1 was read as KDM5B inhibitor inactive.
Screening CCc1noc(-c2cccn3c(CNC(=O)Cc4ccccc4C)nnc23)n1 returned KDM5B inhibitor 25.1µM*.
For COCCCNC(=O)COc1ccc2c(-c3ccccc3)cc(=O)oc2c1 the results were KDM5B inhibitor inactive.
`Cc1nc2nc(N)nn2c(C)c1CC(=O)NCCC(C)C` gave KDM5B inhibitor inactive.
For Cc1ccc(C(=O)OC(C)C(=O)N2CCc3ccccc32)cc1S(=O)(=O)N1CCCCC1 (stereo not given) the results were KDM5B inhibitor inactive.
`CC(C)(CC(=O)O)CC(=O)NC(c1ccccc1)c1ccco1` (stereo not given) gave KDM5B inhibitor inactive.
`O=C(C1CCCC1)N1CCN(c2nc3ncccc3o2)CC1` gave KDM5B inhibitor 31.6µM*.
`COCc1ccc2c(c1)c(OC(C)(C)C(=O)Nc1cccnc1)nn2Cc1cccnc1` gave KDM5B inhibitor inactive.
Screening CC(=O)Nc1cccc(-c2cc3c(ccn3C)c(C(=O)NCc3cccnc3)n2)c1 returned KDM5B inhibitor inactive.
`CCCN(CC1CCOC1)C(=O)Nc1ccc(C(F)(F)F)cc1` (stereo not given) gave KDM5B inhibitor inactive.
COc1cccc(CN2CCn3c(nnc3[C@@H]3C[C@@H](O)CN3Cc3cccnc3)C2)c1 was read as KDM5B inhibitor inactive.
N#Cc1ccnc(Sc2ccc(F)cc2)c1 was read as KDM5B inhibitor inactive.
Screening N#Cc1cccc(/C=C2\CCOc3cc(Br)ccc3C2=O)c1 returned KDM5B inhibitor inactive.
Screening Cn1c(CN2C[C@H](O)C[C@H]2c2nc(-c3ccc(OC(F)(F)F)cc3)no2)nc2ccccc21 returned KDM5B inhibitor inactive.
For COCC(=O)N[C@@H]1CN(Cc2ccncc2)C[C@H]1CN(C)C the results were KDM5B inhibitor 25.1µM*.
CCn1ncc(CN2CCCC(c3nc(C(C)C)no3)CCNC(=O)CC2)c1C (stereo not given) was read as KDM5B inhibitor inactive.
For COc1ccccc1-c1ccc(=O)n(Cc2ccccc2F)n1 the results were KDM5B inhibitor inactive.
Screening CNc1ccc2c(cc1=O)[C@@H](NC)CCc1cc(OC)c(OC)c(OC)c1-2 returned KDM5B inhibitor inactive.
O=C(c1ccccc1)N1CCc2nnc(C3CC3)n2CC1 was read as KDM5B inhibitor inactive.
O=C(Nc1ccc(Cn2cncn2)cc1)c1csc(NC2CCCC2)n1 was read as KDM5B inhibitor inactive.
`CCn1cnc2c1c(=O)n(CC(=O)OCCOc1ccccc1)c(=O)n2Cc1ccccc1` gave KDM5B inhibitor inactive.
For CC[C@H]1CN(C(=O)Nc2ccccc2)CC[C@H]1CC(=O)NCc1ccccc1 the results were KDM5B inhibitor inactive.
COc1ccc(-c2noc([C@@H]3Cc4nc[nH]c4CN3Cc3ccccc3)n2)cc1 was read as KDM5B inhibitor inactive.
OC(c1cc2n(n1)CCN(Cc1cc(C3CC3)on1)C2)C1CC1 (stereo not given) was read as KDM5B inhibitor inactive.
Screening CSCCC(NC(=O)c1ccc(C#CC(C)(C)O)cc1)C(=O)O (stereo not given) returned KDM5B inhibitor inactive.
`Cc1cn2nc(C(=O)NCC3CCCCC3)cc2c(=O)[nH]1` gave KDM5B inhibitor inactive.
